Screening results from PubChem.
CHRM1 agonist – activates human CHRM1 receptor | P11229 | CHO-K1 hM1, Fluo-8 calcium fluorescence, agonist mode; 0% DMSO, 100% acetylcholine EC100 | activation, % at 3 µM | hit rate 0.33% among 360,000 | AID 588814;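 active means activation above the run's mean compound activation plus 3 SD, cut at about 16% in these data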;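 further: peak over basal fluorescence ratio within a 140 s kinetic read after compound addition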
Target sequence (P11229 whole entry, looked up): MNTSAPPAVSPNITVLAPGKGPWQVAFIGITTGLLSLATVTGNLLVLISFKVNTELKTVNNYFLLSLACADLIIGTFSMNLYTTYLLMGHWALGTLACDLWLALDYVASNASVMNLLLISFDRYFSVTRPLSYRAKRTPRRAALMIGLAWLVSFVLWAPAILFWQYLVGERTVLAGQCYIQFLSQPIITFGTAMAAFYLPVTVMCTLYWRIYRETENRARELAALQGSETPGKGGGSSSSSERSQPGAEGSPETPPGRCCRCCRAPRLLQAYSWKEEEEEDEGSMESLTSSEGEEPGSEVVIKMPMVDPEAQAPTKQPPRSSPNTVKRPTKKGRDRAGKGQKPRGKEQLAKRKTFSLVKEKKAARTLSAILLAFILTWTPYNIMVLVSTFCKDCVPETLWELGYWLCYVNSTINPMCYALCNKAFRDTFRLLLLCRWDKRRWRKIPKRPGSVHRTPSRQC
M1 PAM parental – nonselective activator or artifact in parental CHO-K1 calcium assay. activation, % at 3 µM. ATP EC20, Fluo-8 calcium fluorescence; 0% at ATP EC20, 100% at ATP max. hit rate 0.02% among 360,000;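 active means activation above the run cutoff, the mean activation of all test compounds plus 3 SD, cut at about 40% in these data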;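 further: peak over basal fluorescence ratio in a 140 s read after ATP addition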
CHO-K1 Ca antag – nonselective inhibitor or artifact in parental CHO-K1 cells | ATP-induced calcium, Fluo-8 fluorescence | inhibition, % at 3 µM | hit rate 0.6% among 360,000 | AID 602250;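 active means inhibition above a per-plate cutoff, the plate's mean sample inhibition plus 3 SD, cut at about 24% in these data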
CHO-K1 Ca ag – nonselective activator or artifact in parental CHO-K1 cells; Fluo-8 calcium fluorescence; scaled to maximal ATP response, vehicle zero; activation, % at 3 µM; hit rate 0.48% among 360,000; AID 602248; in the data active means activation above about 15%;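 further: untransfected CHO-K1 host cells lacking M1 receptor as counterscreen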
CHRM1 PAM – potentiates human M1 receptor response to acetylcholine; activation, % at 3 µM; P11229; AID 588819; hit rate 0.088% among 360,000; CHO-K1 hM1, Fluo-8 calcium fluorescence, ACh EC20; 0% = ACh EC20, 100% = maximal ACh; in the data active means activation above about 19%, passing the limit was not always enough
CHRM1 antagonist – human CHRM1 antagonism. P11229. CHO-K1 hM1, Fluo-8 calcium fluorescence, ACh EC80 antagonist. inhibition, % at 3 µM. hit rate 1.3% among 360,000. AID 588852;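 active means percent inhibition above its own plate's cutoff, namely the mean of that plate's compound wells plus 3 SD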;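 further: peak over basal fluorescence ratio during 140 s after agonist addition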
Numbers stand for hits; 0 = inactive; - = no result given. A selection: hits, their analogues and other compounds. The true share with any hit is near 2.3%.

SMILES	CHRM1 agonist	M1 PAM parental	CHO-K1 Ca antag	CHO-K1 Ca ag	CHRM1 PAM	CHRM1 antagonist
Cc1csc2c(N3CCN(C(=S)Nc4ccc(C(F)(F)F)cc4)CC3)ncnc12	0	0	28	0	0	0
N#CC(C#N)=C1NC(N)=C(C#N)C(c2ccccc2)=C1C#N	0	0	0	0	0	0
Cc1ccccc1CN(C)C(C)C(=O)NCc1ccccc1 (stereo not given)	0	0	0	0	0	0
Cc1ncc(CN2CCCCC2C(=O)Nc2ccc(Oc3ccccc3)nc2)cn1 (stereo not given)	0	0	0	0	0	0
CC(C)Cn1c(SCC(=O)Nc2ccc3[nH]c(=O)[nH]c3c2)nc2ccccc2c1=O	0	0	0	0	0	0
CC(C)(C)NS(=O)(=O)c1cc(C(=O)Nc2sccc2C#N)ccc1Cl	0	0	0	23	0	0
O=C(c1ccc(-c2nc3ccccc3s2)o1)N1CCN(c2ccccc2O)CC1	0	0	30	0	0	0
Cc1ccc(CN2CCN(CCCn3cnc4c(OCc5ccccc5)ncnc43)CC2)cc1	0	0	0	0	0	46.8
CC(=O)c1c(C)oc2ccc(NS(=O)(=O)c3ccc(F)cc3C)cc12	0	0	0	0	0	28.4
COc1ccc(CNCCC(c2ccccc2)c2ccc3c(c2)OCO3)cc1 (stereo not given)	0	0	0	28.4	0	0
CC12CC3CC(C)(C1)CC(C(=O)NCc1cccnc1)(C3)C2	0	0	0	0	0	0
CCNc1ccc2noc3c2c1C(=O)c1ccccc1-3	75.2	0	26.7	50.7	0	35.7
CC(OC(=O)CCC(=O)c1ccc(Cl)s1)C(=O)NC1(C#N)CCCCC1 (stereo not given)	0	0	0	0	0	0
CCC(=O)N1CCN(c2ccc(NC(=O)c3cc4ccccc4o3)cc2Cl)CC1	0	0	0	0	0	17.7
CCOC(=O)CCCCCC(=O)Nc1ccc2c(c1)C(=O)N([C@@H](C)CO)C[C@H](C)[C@H](CN(C)C(=O)Nc1ccc(F)cc1)OCCCC[C@H](C)O2	0	0	0	0	0	0
Cc1cccc(Nc2nc3c(c(=O)n(C)c(=O)n3C)n2CC(O)CO)c1 (stereo not given)	0	0	25	0	0	0
CCCCCCNC(=O)CNC(=S)N(Cc1cccs1)C1CCCCC1	0	0	0	0	0	0
O=C(CN1CCC(Cc2ccccc2)CC1)NC(=O)NCc1ccco1	0	0	0	0	20	0
Clc1ccc(C(c2ccccc2)N2CCN(c3ccccn3)CC2)cc1 (stereo not given)	0	0	0	0	0	0
Cc1nn(C(C)C(=O)NC2CCC(C)CC2)c(=O)c2nn(-c3ccccc3)c(C)c12 (stereo not given)	0	0	0	0	0	0
Cc1c(CCOC(=O)CC23CC4CC(CC(C4)C2)C3)sc[n+]1Cc1ccccc1	0	0	0	0	0	99
O=C(c1ccco1)N1CCN(C(=O)C2CC(=O)N(c3ccc(Cl)cc3)C2)CC1 (stereo not given)	0	0	0	0	0	0
CCOC(=O)c1cc2ccccc2n1C1CCN(CCc2ccccc2)CC1	-	0	0	0	-	-
CSCCCc1cn([C@@H](CO)C(=O)NCCCCCCCCCCC(=O)N2CCNCC2)nn1	0	0	0	0	0	0
CCOc1ccccc1CN1CCN(Cc2ccc(C)o2)CC1CCO (stereo not given)	0	0	0	0	0	0
SMILES	CHRM1 agonist	M1 PAM parental	CHO-K1 Ca antag	CHO-K1 Ca ag	CHRM1 PAM	CHRM1 antagonist
CC[n+]1ccccc1/C=C/c1ccc(N(C)C)cc1	0	0	0	0	0	0
CCOC(=O)N1CCC(NCCNC(=O)c2ccco2)CC1	0	0	0	0	0	0
O=C(Nc1ccccn1)c1ccc2c(c1)S(=O)(=O)c1ccccc1C2=O	0	0	0	0	0	0
COc1cccc(CNC(=O)[C@@H]2CCCN2C(=O)[C@@H]2CCCN2C(=O)c2cccs2)c1	-	0	0	0	-	-
CCOc1cc(CNCCSc2nnnn2C)cc(Br)c1OCc1ccccc1	0	0	0	0	0	29
COc1ccc(S(=O)(=O)NCC2CCCO2)c(Cl)c1Cl (stereo not given)	0	0	0	0	0	0
Cc1ncn(-c2ccc(C(=O)Oc3ccccc3)cn2)n1	0	0	0	0	0	0
COc1ccc(NC(=O)C(C)Oc2ccc(/C(C)=N\O)cc2)cc1 (stereo not given)	17.2	0	0	0	0	0
O=C1c2ccccc2S(=O)(=O)c2cc(C(=O)N(c3ccccn3)c3ccccn3)ccc21	51	0	0	71	0	0
COc1cc2sc3ccc(C#CC4(O)CCCCC4)cc3c(=O)c2cc1OC	0	0	0	0	0	0
COc1ccc(COc2cc(-c3cccc(OC)c3)nc3ccc(NC(=O)c4ccc(N(C)C)cc4)cc23)cc1	0	0	0	0	0	40
O=C1N=C(N2C=CC(=C3C=CNC=C3)C=C2)/C(=C/N=NC(=O)c2ccccc2O)S1	0	0	0	0	0	0
O=C1c2cccc3c(O)ccc(c23)C(=O)N1c1ccc(Cl)cc1	78	0	0	18	0	45
CCN(CC)CCC(=O)N1c2ccccc2Sc2ccc(Cl)cc21	0	0	0	0	0	100.5
CC(CN1CCN(CCOCCO)CC1)CN1c2ccccc2Sc2ccc(Cl)cc21 (stereo not given)	0	0	0	0	0	56
O=C(NCc1cccc(F)c1)c1cccc2c1C(=O)c1ccc(N3CCCC3)cc1S2(=O)=O	27	0	0	0	0	33
Cc1ccc(OCC(=O)N/N=C2/SCC(=O)N2Cc2ccccc2)cc1	0	0	25	0	0	0
O=C(Cn1cnc2ccccc21)N/N=C/c1ccccc1	0	0	0	17	0	0
CCN(CC)C(=O)c1cn(-c2cccc(OC)c2)c(=O)c2ccccc12	0	0	0	0	0	0
CC(C)c1ccc(/C=C/C(=O)NC(=S)Nc2ccc(CN3CCOCC3)cc2)cc1	0	0	0	0	0	48.2
O=C(NCC(c1ccco1)N1CCCCC1)c1ccc(S(=O)(=O)Nc2ccccc2)cc1 (stereo not given)	0	0	0	0	0	32
Nc1nc(N)c(N=O)c(Nc2cccc(Cl)c2)n1	-	0	0	0	-	-
Cc1ccc(S(=O)(=O)CCC(=O)NCCN2C(=O)S/C(=C\c3ccccc3)C2=O)cc1	0	0	0	19	0	0
Cc1cccc(N2C(=O)c3cccc4c(N)ccc(c34)C2=O)c1	108	0	35	124	0	43
Cc1cc(C)cc(NC(=S)N2C3CCCC2CC(NC(=O)C2CC2)C3)c1 (stereo not given)	0	0	0	0	0	27
O=C(COc1ccc(C(=O)c2ccccc2)cc1)Nc1cccnc1	0	0	0	19	0	0
